Source: PubChem BioAssay (several laboratories)
The list is not random: actives were taken first. Their share in the collection is about 3%.
TRPM1 prom inh: reduces MITF-dependent TRPM1 promoter luciferase signal; SK-MEL-5 TRPM1 promoter luciferase, 24 h; inhibition, % at 12.5 µM; hit rate 0.83% among 330,000;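 active = mean inhibition across replicates of 60% or more, whatever share of single replicates reaches that level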
Peg3 prom inh: reduces Peg3 promoter-driven luciferase expression in HeLa. HeLa PEG-Prom luciferase reporter, luminescence, overnight. inhibition, % at 20 µM. hit rate 1.7% among 360,000. AID 588405;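 active = inhibition of at least 50% at 20 µM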
CF NFkB inh: cystic fibrosis NF-kB activation inhibition; KKLEB NF-kB-GFP reporter, PAF-induced, GFP fluorescence overnight; inhibition, % at 5 µM; hit rate 0.86% among 360,000; AID 588850;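 active = at least 50% inhibition at 5 µM, scaled per plate between neutral and stimulator controls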;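 also: PAF is a Pseudomonas aeruginosa culture filtrate used as stimulus; plate controls were PAF-stimulated DMSO wells for no effect and unstimulated DMSO wells for full effect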
ABHD5 PLIN5 PPI: inhibitors of human ABHD5-perilipin-5 interaction; Q00G26+Q8WTS1; Split G. princeps luciferase complementation, luminescence, 4 h; inhibition, % at 4 µM; hit rate 0.78% among 360,000; AID 602281;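 active = inhibition above the mean inhibition across every tested compound plus 3 SD, cut at about 22% in these data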;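 also: 0% = DMSO only wells and the 100% control is not disclosed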
Target sequence (Q00G26 whole entry, looked up): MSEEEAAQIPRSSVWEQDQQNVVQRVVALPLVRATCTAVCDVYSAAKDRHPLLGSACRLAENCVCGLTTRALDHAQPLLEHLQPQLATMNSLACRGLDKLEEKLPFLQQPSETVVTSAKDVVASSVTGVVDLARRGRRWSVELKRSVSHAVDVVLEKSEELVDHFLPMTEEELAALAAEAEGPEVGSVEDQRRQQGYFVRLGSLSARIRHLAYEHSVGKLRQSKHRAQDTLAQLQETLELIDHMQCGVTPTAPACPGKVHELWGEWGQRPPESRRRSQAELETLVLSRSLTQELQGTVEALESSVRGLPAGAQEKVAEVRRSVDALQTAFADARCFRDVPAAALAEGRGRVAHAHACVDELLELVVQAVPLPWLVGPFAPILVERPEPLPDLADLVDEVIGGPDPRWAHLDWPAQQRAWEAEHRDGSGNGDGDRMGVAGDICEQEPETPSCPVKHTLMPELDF
Target sequence (Q8WTS1 whole entry, looked up): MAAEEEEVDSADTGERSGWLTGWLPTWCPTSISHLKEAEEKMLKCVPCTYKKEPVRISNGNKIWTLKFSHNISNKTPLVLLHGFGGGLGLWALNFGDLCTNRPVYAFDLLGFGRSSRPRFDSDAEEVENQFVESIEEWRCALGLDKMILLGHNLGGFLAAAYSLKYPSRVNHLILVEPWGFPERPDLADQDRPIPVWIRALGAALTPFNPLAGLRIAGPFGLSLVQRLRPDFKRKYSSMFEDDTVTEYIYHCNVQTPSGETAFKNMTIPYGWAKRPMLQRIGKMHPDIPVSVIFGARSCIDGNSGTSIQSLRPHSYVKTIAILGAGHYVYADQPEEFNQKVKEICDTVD
KKLEB cytotox: CF airway cell cytotoxicity counter-screen | KKLEB CF airway cells viability, ATPlite luminescence, overnight; stronger effect = lower value; cells stimulated with P. aeruginosa culture filtrate | activity change (cytotoxicity), % at 5 µM | hit rate 0.36% among 360,000;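 active = corrected activity change at or below -50% at 5 µM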
HIF-2a inh: inhibitors of HIF-2a; 786-0 RCC cells HIF-2a reporter, luciferase luminescence, overnight; hit rate 0.72% among 360,000; inhibition, % at 18.8 µM;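 active = inhibition of the luminescence signal of 40% or more relative to plate controls, in a single-dose primary screen at 18.75 µM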
Mdm2-MdmX confirm: Mdm2/MdmX (human) interaction inhibition, confirmed | shares compounds with HIF-2a inh | SaOS-2 split-luciferase Mdm2/MdmX complementation, luminescence | inhibition, % at 8 µM | hit rate 99% among 740;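 active = mean inhibition of the luminescence signal across two replicates at or above 26 percent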
HIF-2a inh conf: confirmation of HIF-2a inhibitors; 786-0 RCC cells, HIF-2a luciferase reporter luminescence, overnight; AID 651580; hit rate 56% among 1,800; inhibition, % at 18.8 µM; shares compounds with HIF-2a inh;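 active = mean inhibition across four replicates of at least 40 percent at the single tested concentration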
HIF-1a cs: inhibits HIF-1a reporter, a counter-screen for HIF-2a inhibitors; shares compounds with HIF-2a inh; MiaPaCa-2 HIF-1a luciferase reporter, desferoxamine, overnight; inhibition, % at 18.8 µM; hit rate 72% among 1,800; AID 651589;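 active = mean inhibition of the reporter signal across four replicates at the single tested dose of 50% or more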
Starred values were filed as active, the others as inactive.

`Cc1c(NC(=O)CSc2nnc3c4ccccc4n(CCc4ccccc4)c3n2)c(=O)n(-c2ccccc2)n1C` gave TRPM1 prom inh -15.2, Peg3 prom inh 9.1, CF NFkB inh -20.2, ABHD5 PLIN5 PPI 9.7, KKLEB cytotox 10.3, HIF-2a inh -29.4 and Mdm2-MdmX confirm 101.0*.
Cc1ccc(NC(=O)CSc2nc3ccccc3c(=O)n2CCCN2CCCCC2)cc1Cl was read as TRPM1 prom inh 13.2, Peg3 prom inh 114.1*, CF NFkB inh 14.9, ABHD5 PLIN5 PPI 14.3, KKLEB cytotox -23.0, HIF-2a inh 4.5 and Mdm2-MdmX confirm 103.2*.
Screening Cc1ccc(NC(=S)NCc2ccc(Cl)cc2)c(OC(F)F)c1 returned TRPM1 prom inh 3.1, Peg3 prom inh 6.5, CF NFkB inh 7.8, ABHD5 PLIN5 PPI -18.2, KKLEB cytotox -3.5 and HIF-2a inh 10.9.
`COC(=O)c1[nH]c2ccc(Br)cc2c1NC(=O)CN1CCN(C2CCCCC2)CC1` gave TRPM1 prom inh 86.0*, Peg3 prom inh 103.8*, CF NFkB inh -6.7, ABHD5 PLIN5 PPI 8.3, KKLEB cytotox -11.0, HIF-2a inh 68.0*, Mdm2-MdmX confirm 103.2*, HIF-2a inh conf 9.1 and HIF-1a cs 103.6*.
Screening O=[N+]([O-])c1c(Nc2ccc(O)cc2)cc(N2CCOCC2)c2nonc12 returned TRPM1 prom inh 15.5, Peg3 prom inh 4.0, CF NFkB inh 30.4, ABHD5 PLIN5 PPI 0.5, KKLEB cytotox -32.6 and HIF-2a inh 36.1.
`CCCC[C@@H]1CNCCN1CCc1cc(C(F)(F)F)cc(C(F)(F)F)c1` gave TRPM1 prom inh 30.2, Peg3 prom inh 7.2, CF NFkB inh 1.4, ABHD5 PLIN5 PPI -7.5, KKLEB cytotox -10.7 and HIF-2a inh -1.2.
For CC(=O)Nc1ccc(N=Nc2ccccc2)cc1 the results were TRPM1 prom inh -66.5, Peg3 prom inh -341.5, CF NFkB inh 11.0, ABHD5 PLIN5 PPI 7.1, KKLEB cytotox -1.7 and HIF-2a inh -189.1.
`O=C(NN1CCOCC1)c1cc(-c2cccs2)nc2ccccc12` gave TRPM1 prom inh -6.2, Peg3 prom inh 5.8, CF NFkB inh 4.9, ABHD5 PLIN5 PPI -6.4, KKLEB cytotox -0.8 and HIF-2a inh 8.2.
Screening Oc1cc(-c2ccc(N3CCCCC3)nc2)cc2cccnc12 returned TRPM1 prom inh -12.1, Peg3 prom inh -122.7, CF NFkB inh -9.8, ABHD5 PLIN5 PPI 1.5, KKLEB cytotox -1.5, HIF-2a inh -82.5 and Mdm2-MdmX confirm 98.7*.
Screening COc1ccc(CCN(C(=S)Nc2ccccc2)C2CC(=O)N(c3ccccc3)C2=O)cc1 (stereo not given) returned TRPM1 prom inh -5.5, Peg3 prom inh -0.2, CF NFkB inh -7.2, ABHD5 PLIN5 PPI 3.7, KKLEB cytotox 1.2 and HIF-2a inh -4.2.
Screening O=C(Nc1cc(Cl)cc2c1-c1ccc(Cl)cc1C2O)C(Cl)Cl (stereo not given) returned TRPM1 prom inh 0.2, Peg3 prom inh 95.3*, CF NFkB inh -62.9, ABHD5 PLIN5 PPI 7.1, KKLEB cytotox 7.9, HIF-2a inh 45.4*, HIF-2a inh conf -78.7 and HIF-1a cs 72.5*.
`Cc1ccc(C(=O)NC(=C(Cl)Cl)S(=O)(=O)c2ccccc2)cc1` gave TRPM1 prom inh -16.7, Peg3 prom inh 78.8*, CF NFkB inh -8.9, ABHD5 PLIN5 PPI 0.0, KKLEB cytotox -9.2, HIF-2a inh 88.7*, HIF-2a inh conf -17.3 and HIF-1a cs 24.8.
Screening O=C1Nc2cccnc2N(C(=O)CCl)c2ccccc21 returned TRPM1 prom inh 43.5, Peg3 prom inh 63.1*, CF NFkB inh 5.9, ABHD5 PLIN5 PPI 4.3, KKLEB cytotox -0.6, HIF-2a inh 41.9*, HIF-2a inh conf 8.7 and HIF-1a cs 5.5.
Screening COC1=C(Nc2ccc(OC)cc2)C(=O)c2ccccc2C1=O returned TRPM1 prom inh 31.3, Peg3 prom inh -158.9, CF NFkB inh 19.2, ABHD5 PLIN5 PPI -40.0, KKLEB cytotox 1.9 and HIF-2a inh -173.1.
For Cn1cccc1/C=C1\SC(=Nc2ccccc2)NC1=O the results were TRPM1 prom inh -8.6, Peg3 prom inh -267.7, CF NFkB inh 11.8, ABHD5 PLIN5 PPI 4.7, KKLEB cytotox 4.0 and HIF-2a inh -262.4.
For COc1ccc(-c2csc3ncnc(NCCCO)c23)cc1 the results were TRPM1 prom inh -3.4, Peg3 prom inh 30.1, CF NFkB inh 49.1, ABHD5 PLIN5 PPI -1.1, KKLEB cytotox -5.3, HIF-2a inh 41.0*, HIF-2a inh conf 8.6 and HIF-1a cs 45.7.
Cc1c(C(=O)NCC2CCCO2)oc2ccc(S(=O)(=O)N3CC(C)CC(C)C3)cc12 (stereo not given) was read as Peg3 prom inh 27.1, CF NFkB inh -19.3, ABHD5 PLIN5 PPI -0.7, KKLEB cytotox -6.3, HIF-2a inh 39.3*, HIF-2a inh conf 7.7 and HIF-1a cs 57.2*.
For Cc1onc(-c2c(Cl)cccc2Cl)c1C(O)c1ccccc1 (stereo not given) the results were TRPM1 prom inh 0.5, Peg3 prom inh 9.9, CF NFkB inh -3.5, ABHD5 PLIN5 PPI 3.2, KKLEB cytotox 0.2 and HIF-2a inh 19.4.
Screening CC(NC(=O)CN(c1cccc(C(F)(F)F)c1)S(=O)(=O)c1ccc(Cl)c([N+](=O)[O-])c1)c1ccccc1 (stereo not given) returned TRPM1 prom inh 79.3*, Peg3 prom inh 104.0*, CF NFkB inh -9.6, ABHD5 PLIN5 PPI 8.6, KKLEB cytotox 12.9, HIF-2a inh 78.1*, HIF-2a inh conf 10.3 and HIF-1a cs 102.8*.
Screening NCCCCCc1nnc(SCc2ccccc2Cl)o1 returned TRPM1 prom inh 25.0, Peg3 prom inh 12.7, CF NFkB inh -19.5, ABHD5 PLIN5 PPI 5.8, KKLEB cytotox -1.4, HIF-2a inh 67.7*, HIF-2a inh conf 83.5* and HIF-1a cs 67.8*.
`COc1cc2c(cc1OC)C(C)N(CCN1C(=O)c3ccccc3C1=O)CC2` (stereo not given) gave TRPM1 prom inh -6.8, Peg3 prom inh -8.6, CF NFkB inh 11.0, ABHD5 PLIN5 PPI -1.1, KKLEB cytotox -1.3 and HIF-2a inh -1.4.
Screening C=CCn1c(SCC(=O)Nc2ccccc2)nc2scc(-c3cccs3)c2c1=O returned TRPM1 prom inh 11.9, Peg3 prom inh 30.7, CF NFkB inh 0.6, ABHD5 PLIN5 PPI 3.4, KKLEB cytotox 7.2 and HIF-2a inh 16.8.
`CCOCCC(=O)Nc1ccc2c(c1)c(=O)n(C)n2C/C=C/c1ccccc1` gave Peg3 prom inh 18.4, CF NFkB inh 2.5, ABHD5 PLIN5 PPI -5.6, KKLEB cytotox -10.6 and HIF-2a inh 1.7.
